Results: paper PMC7819943, “Rice protein-binding microarrays: a tool to detect cis-acting elements near promoter regions in rice”
Whole data set: some 35,000 sequences, median “fluorescence intensity (a.u.)” near 10,000, cut for the highest 2% near 52,000. For the sample, the highest values were picked, then their nearest neighbours and some sequences at random.

What follows are sequences tested against T1, OsWOX13 (Oryza sativa, UniProt Q5QMM3 1-267) (assay: protein-binding microarray (RPBM); PBS, 2% BSA, 51.3 ng/ul salmon testes DNA, 50 uM zinc acetate, 200 nM TF, 25 C, 1 h; high values mean tight binding). Conditions: protein: recombinant; tags: N-terminal polyhistidine and DsRed monomer fusion (pET32a); label: CyDye5-dUTP incorporated in the synthesized complementary strand; 3' TTTTT single-stranded linker to array surface; dsDNA, one strand shown.
T1 sequence: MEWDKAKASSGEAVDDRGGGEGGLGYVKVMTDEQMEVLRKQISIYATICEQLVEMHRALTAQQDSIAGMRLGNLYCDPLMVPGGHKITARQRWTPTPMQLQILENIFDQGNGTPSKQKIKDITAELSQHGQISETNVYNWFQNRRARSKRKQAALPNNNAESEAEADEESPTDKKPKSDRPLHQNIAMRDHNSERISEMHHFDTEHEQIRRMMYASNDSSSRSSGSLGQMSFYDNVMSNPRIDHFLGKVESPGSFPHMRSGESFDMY
Outline: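 A custom Agilent array was converted to double-stranded form by primer extension with Cy5-dUTP and blocked with 2% BSA. Protein at 200 nM in PBS with 2% BSA, salmon testes DNA and 50 µM zinc acetate was applied for 1 h at 25 °C, followed by washing. The proteins were polyhistidine–DsRed N-terminal fusions of transcription factors, expressed in E. coli BL21-CodonPlus and Ni–NTA-purified. The binding signal is per-feature fluorescence intensity (arbitrary units) from an Axon 4000B scanner.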

Sequence | binding signal
AATAATTTTCTTTTGTCACACTGTTTCTTCTCTAATCTATCGGAGTCACCTAGTGCAG | 5890 fluorescence intensity (a.u.)
CTAATAACAAAACAAATTACAGATTTCGCCTGTAATATGCCGGAGTCACCTAGTGCAG | 9460 fluorescence intensity (a.u.)
GTGATTAATTAATTATTAATTAATCGCTAATCAGGATAATCGGAGTCACCTAGTGCAG | 65500 fluorescence intensity (a.u.)
CTCGCCGTCCATCCTTCCCTGCGTCCAATCCCCACCCTCCCGGAGTCACCTAGTGCAG | 60200 fluorescence intensity (a.u.)
AAAACAGAAAATAGCCAGTCAACCAAACAGTTGTCTTGACCGGAGTCACCTAGTGCAG | 6230 fluorescence intensity (a.u.)
CTCATAACACTTTCCTAATTGCCTCATATGCGGCCTTCCCCGGAGTCACCTAGTGCAG | 7620 fluorescence intensity (a.u.)
ATTTTGATTAAATGGTGATCAGCCAAAGCATTTGCCATCCCGGAGTCACCTAGTGCAG | 39300 fluorescence intensity (a.u.)
ACATTGACACCAATCTTGAACATAATAGCGCATTACAGTACGGAGTCACCTAGTGCAG | 7300 fluorescence intensity (a.u.)
TGTGATTGAGGGAGTTAATTAGGACAAGTTAATAAGTGGCCGGAGTCACCTAGTGCAG | 64500 fluorescence intensity (a.u.)
GAAAATTAGTAGAGAACTAATTAGGGATAAAGTCATTATTCGGAGTCACCTAGTGCAG | 13000 fluorescence intensity (a.u.)
CGTAATTAGTAGGTTGATTACTATTTGCTAATCATAAGTGCGGAGTCACCTAGTGCAG | 65200 fluorescence intensity (a.u.)
ACAATTGAATGATTGATTGCAGCTCAAGCTTCAATCCGCACGGAGTCACCTAGTGCAG | 63900 fluorescence intensity (a.u.)
GTTATCATGATTTATATTCCCAAGGTTTGACTTAAACATTCGGAGTCACCTAGTGCAG | 11400 fluorescence intensity (a.u.)
ATGGAATTGATTAGAAGCCAGCCAGGCAGGGGAGGGTCGTCGGAGTCACCTAGTGCAG | 33900 fluorescence intensity (a.u.)
TCATAACTAATATTTAAATGGTATTTGAACATCCCATGGACGGAGTCACCTAGTGCAG | 9720 fluorescence intensity (a.u.)
TCTGATTTAACTGCATTGCATTTGTGTCATTGACATGTGGCGGAGTCACCTAGTGCAG | 42600 fluorescence intensity (a.u.)
CTCCCAAGTAAATGATTTGAAATACCCGATCTAATTATTACGGAGTCACCTAGTGCAG | 3180 fluorescence intensity (a.u.)
CTTTGTAGACTGACAGTGATAGTATTGTACTGCTATACGTCGGAGTCACCTAGTGCAG | 9250 fluorescence intensity (a.u.)
ATTAATTGGTCGTGTATTAGCAAACGATATATATATCGGTCGGAGTCACCTAGTGCAG | 50500 fluorescence intensity (a.u.)
TACTGCTGGATTGAATTAATGGATCAAGACTGAATTTATCCGGAGTCACCTAGTGCAG | 12100 fluorescence intensity (a.u.)
TCGTAAATTAATTATTAATAATATACTAATGGTATCCCCACGGAGTCACCTAGTGCAG | 53900 fluorescence intensity (a.u.)
GTATGTTATTATATCAATTAGATTTATGCTAGCACTGTCGCGGAGTCACCTAGTGCAG | 15200 fluorescence intensity (a.u.)
CAAAATTGAAAACTTCTTATTTGAAATTCAAAACTTTCAACGGAGTCACCTAGTGCAG | 10200 fluorescence intensity (a.u.)
ATCAATTTTAAAATTAAATTTTAATTTTAAATTTTGAATTCGGAGTCACCTAGTGCAG | 26900 fluorescence intensity (a.u.)

Sequence | binding signal
CACTGATTTTGATAGTTGAGGGACCCGTTGTATTTGATTTCGGAGTCACCTAGTGCAG | 21500 fluorescence intensity (a.u.)
GATATTAGATTGGCTATAGATGAATTGGAGTTAGTAGTGGCGGAGTCACCTAGTGCAG | 52700 fluorescence intensity (a.u.)
ATTAATTAGCTCTAGATTAAGCTAATTGCCATCAATGGCTCGGAGTCACCTAGTGCAG | 46400 fluorescence intensity (a.u.)
TCTGACCTGTATACTAATTTATGACCATATACTTAATCAACGGAGTCACCTAGTGCAG | 5380 fluorescence intensity (a.u.)
ATTCTGATTGGCAAGTTGGTTATTCCTTTTCTGATTGGTTCGGAGTCACCTAGTGCAG | 60700 fluorescence intensity (a.u.)
CATCTGGCGATTGCATATTAATTTGCATGGCGAAGCTTCCCGGAGTCACCTAGTGCAG | 5830 fluorescence intensity (a.u.)
CTAATTGATTAGTAAACTATTTATATAGGACTGTTGTTTTCGGAGTCACCTAGTGCAG | 58300 fluorescence intensity (a.u.)
CCACTTTTAGATTTGACAATTAACTATTTGTCACTTTTAGCGGAGTCACCTAGTGCAG | 23600 fluorescence intensity (a.u.)
CTGAAATGATTTTCATTTGATTCAAATGGGCCTAAGAATTCGGAGTCACCTAGTGCAG | 17200 fluorescence intensity (a.u.)
CCCGCTTGAATGGATGGCAATCAACACAAGGAACAGACCGCGGAGTCACCTAGTGCAG | 13700 fluorescence intensity (a.u.)
CAAATGAGCTAATACTTAATTAATAATGCGCTAATGGATCCGGAGTCACCTAGTGCAG | 4340 fluorescence intensity (a.u.)
AAAAGAATAATTTATTGTCTTGTTCAGTTAATCCCTCCCTCGGAGTCACCTAGTGCAG | 3330 fluorescence intensity (a.u.)
TTAAATCAATAATTAAATATATTTTCATAATAAATTTGTGCGGAGTCACCTAGTGCAG | 27500 fluorescence intensity (a.u.)
AATACTTATTAATAATTAACATGTGTTAATTCATTGCTTCCGGAGTCACCTAGTGCAG | 13400 fluorescence intensity (a.u.)
CTAATCCCAGATTGCTAGTGATTAGCACGTAGATACATAGCGGAGTCACCTAGTGCAG | 21700 fluorescence intensity (a.u.)
CTATAATTTGTAGATGATGTAGTATAATTATATTTAATCACGGAGTCACCTAGTGCAG | 37300 fluorescence intensity (a.u.)
AGTTTATGATAATTTAAATTTATATAGTATGTAGAATGGTCGGAGTCACCTAGTGCAG | 14400 fluorescence intensity (a.u.)
CATTTGCTAATGATGGATTAATTAGGCTTAATAAATTTGTCGGAGTCACCTAGTGCAG | 19900 fluorescence intensity (a.u.)
CTACCTTTAATTAGCTTTGCCATAAACGACGTGGGAGTATCGGAGTCACCTAGTGCAG | 10300 fluorescence intensity (a.u.)
GTCTTGTTCATAATAGACTGGACTCTTTGATTCCTGTGTGCGGAGTCACCTAGTGCAG | 3330 fluorescence intensity (a.u.)
TTGATTAAATACAAAATTAATAGTCAAAGTTTTAAAAGTTCGGAGTCACCTAGTGCAG | 18200 fluorescence intensity (a.u.)
ACAGTGTAATTACACTATGATTGTACTGTAATTACATTTGCGGAGTCACCTAGTGCAG | 44000 fluorescence intensity (a.u.)
ATGATTTTGTTTTGTTTTGCGAATAATTTTGGCGCCTCAACGGAGTCACCTAGTGCAG | 6150 fluorescence intensity (a.u.)
TTTAATTAAATTTAACATTAAATATATTTTGACTATTTGTCGGAGTCACCTAGTGCAG | 53000 fluorescence intensity (a.u.)
